LYPLA2 inh = counter-screen for PME1 inhibitors: inhibitors of human LYPLA2 | actives 0.38% (n = 320,000) | inhibition, % at 5.9 µM | recombinant LYPLA2, FP-Rh probe fluorescence polarization | AID 2177;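 active = inhibition above the screen-wide mean plus 3 SD, limit set per campaign, cut at about 26% in these data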;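 also: 0% = LYPLA2 with DMSO and 100% = wells lacking LYPLA2 enzyme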
Rin1 Abl inh = human Rin1-Abl interaction inhibition | P00519+Q13671 | TR-FRET Rin1/Abl binding, biochemical | inhibition, % at 7.35 µM | actives 0.4% (n = 360,000); in the data active = inhibition above about 5%, passing the limit was not always enough
p97 ATPase inh = inhibitors of human p97 ATPase; actives 0.42% (n = 220,000); inhibition, % at 8 µM; AID 1481; P55072; recombinant p97 ATPase, Kinase-Glo ATP luminescence, 3 h; in the data active = inhibition above about 15%;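 also: 0% = DMSO vehicle and 100% = wells lacking enzyme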
PREPL inh = human PREPL enzyme inhibition; recombinant PREPL, fluorescence polarization activity-based probe; actives 0.68% (n = 320,000); inhibition, % at 5.96 µM; Q4J6C6; AID 2751;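 also: 0% = enzyme with DMSO and 100% = wells lacking enzyme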
Target sequence (Q4J6C6 whole entry, looked up): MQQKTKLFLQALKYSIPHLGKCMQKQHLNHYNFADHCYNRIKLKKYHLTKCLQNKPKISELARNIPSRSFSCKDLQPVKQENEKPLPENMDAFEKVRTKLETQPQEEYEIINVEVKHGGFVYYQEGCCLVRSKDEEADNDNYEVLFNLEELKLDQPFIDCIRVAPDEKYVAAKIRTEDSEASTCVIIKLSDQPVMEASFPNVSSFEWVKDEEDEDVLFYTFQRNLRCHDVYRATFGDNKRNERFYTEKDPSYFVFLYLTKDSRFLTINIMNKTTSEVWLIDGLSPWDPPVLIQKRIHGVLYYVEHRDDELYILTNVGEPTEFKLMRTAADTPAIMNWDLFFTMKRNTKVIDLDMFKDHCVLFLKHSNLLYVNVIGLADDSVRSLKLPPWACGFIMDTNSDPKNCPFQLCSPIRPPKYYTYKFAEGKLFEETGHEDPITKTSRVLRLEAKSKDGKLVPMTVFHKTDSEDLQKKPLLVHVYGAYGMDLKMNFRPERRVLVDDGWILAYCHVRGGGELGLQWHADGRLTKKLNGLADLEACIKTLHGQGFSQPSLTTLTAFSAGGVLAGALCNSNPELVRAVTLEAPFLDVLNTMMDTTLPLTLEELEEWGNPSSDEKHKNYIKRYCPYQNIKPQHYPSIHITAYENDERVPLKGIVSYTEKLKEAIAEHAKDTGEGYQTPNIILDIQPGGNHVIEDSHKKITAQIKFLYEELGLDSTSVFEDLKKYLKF
Hck Nef HTS = inhibitors of human Hck kinase activated by Nef | AID 463187 | inhibition, % at 20 µM | Recombinant Hck-YEEI plus Nef, Z-Lyte FRET kinase assay | P08631 | actives 0.68% (n = 220,000);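 active = Hck-Nef kinase inhibition above about 50%, limit read from the data; inactive = inhibition below that limit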;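 also: 0% = DMSO with Hck plus Nef and 100% = Hck alone without Nef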
LYPLA1 inh = counter-screen for PME1 inhibitors: inhibitors of human LYPLA1 | O75608 | inhibition, % at 5.9 µM | actives 0.16% (n = 320,000) | AID 2174 | recombinant LYPLA1, FP-Rh probe fluorescence polarization;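 active = inhibition above the mean of all tested compounds plus 3 SD, set per campaign, cut at about 14% in these data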;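 also: inhibitors block serine hydrolase probe labeling of LYPLA1 so polarization falls; 0% = enzyme with DMSO and 100% = wells lacking LYPLA1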
PREPL confirm = confirmation of human PREPL enzyme inhibitors; shares compounds with PREPL inh; recombinant PREPL, fluorescence polarization activity probe; inhibition, % at 5.96 µM; actives 67% (n = 2,000); AID 2803;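 also: 0% = protein with DMSO and 100% = wells lacking protein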
* = called active by the depositor; · = no result given. Compounds with a hit are over-represented: about 1.7% of the library has one in this group of screens. Rule as the data show it, unless noted: active = inhibition above about 43%; inactive = the rest.

SMILES	LYPLA2 inh	Rin1 Abl inh	p97 ATPase inh	PREPL inh	Hck Nef HTS	LYPLA1 inh	PREPL confirm
CC(=O)Nc1ccc(Br)c2ccccc12	6.0	-43.8	-1.4	-4.3	1.0	1.4	·
Cc1ccc(O)c(CP(=O)(c2ccccc2)c2ccccc2)c1	10.4	0.0	0.8	2.2	7.4	1.6	·
COc1ccc(NC(=O)N(CCN2CCCC2)Cc2cc3cc(OC)c(OC)cc3[nH]c2=O)cc1	1.0	5.4	4.8	58.3*	-8.6	-1.2	17.9
N=C1/C(=C\c2ccc(-c3cccc(Cl)c3)o2)C(=O)N=C2SC=C(c3ccccc3)N12	-18.5	2.8	7.2	12.5	3.3	-20.9	·
COc1ccc(OC)c(NC(=O)NNC(=O)COc2ccc([N+](=O)[O-])cc2)c1	-0.8	0.7	·	11.7	·	-0.1	·
O=C(c1ccccc1)N1CCN(C2CCCCC2)CC1	0.5	-4.5	0.2	-6.9	7.4	-1.5	·
C[C@@H](CN1CCC[C@H]1CN1C(N)=NC[C@@H]1Cc1ccccc1)N1C[C@@H](Cc2ccccc2)N(CCc2ccc(Cl)c(Cl)c2)C1=N	·	5.0	·	45.9*	·	·	37.5
CN(CC(=O)Nc1ccc(Cl)c(C(F)(F)F)c1)C(=O)Cc1n[nH]c(=O)c2ccccc12	6.6	1.8	·	56.8*	·	1.6	14.6
CC1CCCCN1Cc1c(O)ccc2c(=O)c(-c3nc4ccccc4s3)c(N)oc12 (stereo not given)	1.0	-1.3	4.0	51.4*	7.9	-1.8	50.7*
NS(=O)(=O)c1ccc(NC(=O)COC(=O)c2cn(-c3ccccc3)nc2-c2ccccc2)cc1	-38.2	-4.5	9.0	-10.2	31.9	-19.9	·
COc1cccc(-c2ccc(NC(=O)C3CCCN(Cc4cnn(C(C)C)c4)C3)cc2)c1 (stereo not given)	-2.9	-1.7	·	-3.0	·	-3.0	·
Cc1ccc(C2CC(c3ccccc3C)n3nc(N)nc3N2)cc1 (stereo not given)	0.2	3.1	1.0	46.7*	-2.7	-1.1	48.3*
CCOC(=O)C1=C(C)NC(=S)N(C(C)=O)C1c1ccc(OC)c(OC)c1 (stereo not given)	5.6	-1.1	-4.5	8.6	-2.1	2.1	·
CC(C)(C)[C@@H]1COC(=O)[C@H](Cc2ccc(F)cc2)CC/C=C\C[C@@H](CC(=O)N(CCO)Cc2ccccc2)C(=O)N1	·	1.3	·	47.3*	·	·	50.7*
CN(Cc1ccco1)c1ncnc2ccc(-c3ccccc3Cl)cc12	-3.9	5.0	·	45.2*	·	-3.7	20.1
O=C(COc1cccc(Br)c1)Nc1ccc(N2CCOCC2)cc1N1CCOCC1	10.8	-1.9	·	45.8*	·	5.3	36.7
COc1cc(CNc2ccc(N3CCN(C(C)=O)CC3)cc2)ccc1OCc1ccc(F)cc1	18.5	1.4	-0.7	45.1*	22.8	1.9	39.6
C=C(C)C1CC=C(C)/C(=N/NC(=O)CNc2ccc(OCC)cc2)C1 (stereo not given)	-0.5	-0.5	-1.6	46.2*	0.7	-3.1	9.6
Cc1nnc(N/N=C/c2cccc(OCc3ccc(Cl)c(Cl)c3)c2)n1N	8.8	-0.6	0.7	73.2*	2.1	2.7	64.7*
O=C1C(Nc2ccccc2)=CC(c2ccc(O)cc2)N1c1ccccc1 (stereo not given)	4.6	-2.2	8.8	1.7	3.0	-1.1	·
O=C(O)c1ccc(Cl)c(NC(=O)C2CCCN2S(=O)(=O)c2cccc3nsnc23)c1 (stereo not given)	-3.2	-1.7	-0.7	68.6*	0.1	-3.3	0.3
CC(C)(C)[C@@H]1COC(=O)[C@@H](Cc2ccc(F)cc2)C/C=C\C[C@H](CC(=O)N(CCO)Cc2ccccc2)C(=O)N1	·	0.7	·	56.4*	·	·	46.5*
O=C1N[C@@H](Cc2c[nH]c3ccccc23)COC(=O)[C@@H](Cc2ccc(F)cc2)C/C=C\C[C@H]1CC(=O)N(CCO)Cc1ccccc1	·	2.9	·	61.5*	·	·	53.0*
O=C(NCc1ccco1)c1ccc(F)c(S(=O)(=O)N2CCCCC2)c1	-10.3	4.0	0.5	61.0*	-1.6	-1.7	6.6
O=C1C(=Cc2ccco2)C(=O)c2ccccc21	7.6	2.1	-2.4	26.4	8.8	0.3	·

Source: PubChem BioAssay (several laboratories)
